In PubChem BioAssay (NCATS):
Results filed as inconclusive are left out. Activity calls are given as the source filed them. Unless noted, calls follow the shape of the dose curve; as a rule, active = well fitted curve in the direction sought with a large enough effect; inconclusive = small, poorly fitted or top-dose-only effect, or another doubt; inactive = no such curve, though single readings can be large; an effect the other way counts as inactive or inconclusive.

Assays:
[1] = target: Thioredoxin reductase 1, cytoplasmic (Rattus norvegicus) (UniProt O89049); experiment: qHTS Assay for Substrates of Mammalian Selenoprotein Thioredoxin Reductase 1 (TrxR1) (AID 488772);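 also: series mostly up to about 57 µM; 0% is about no effect; a drop in NADPH fluorescence below the no-compound background marks a TrxR1 substrate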
Chain of Thioredoxin reductase 1, cytoplasmic (Rattus norvegicus) (O89049 whole entry, looked up): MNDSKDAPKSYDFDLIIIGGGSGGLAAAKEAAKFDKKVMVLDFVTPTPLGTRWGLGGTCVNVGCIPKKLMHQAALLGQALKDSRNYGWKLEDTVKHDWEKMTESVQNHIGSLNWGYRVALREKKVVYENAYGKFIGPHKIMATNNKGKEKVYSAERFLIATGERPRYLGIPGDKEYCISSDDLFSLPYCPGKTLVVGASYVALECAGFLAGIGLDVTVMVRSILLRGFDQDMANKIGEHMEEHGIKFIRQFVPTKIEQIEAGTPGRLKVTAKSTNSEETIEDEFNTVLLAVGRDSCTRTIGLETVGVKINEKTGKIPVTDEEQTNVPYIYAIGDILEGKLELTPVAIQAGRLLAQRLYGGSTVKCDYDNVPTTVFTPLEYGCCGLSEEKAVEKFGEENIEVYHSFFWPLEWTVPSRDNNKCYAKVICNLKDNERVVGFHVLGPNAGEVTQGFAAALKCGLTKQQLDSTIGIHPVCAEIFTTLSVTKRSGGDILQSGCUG
Procedure, shortened: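 In this dual-purpose format, potential substrates are identified from the first fluorescence read after selenite addition, not from the 8-minute delta. Rat enzyme is preincubated with NADPH and then with compound at ~22 deg C.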

[2] = target: Thioredoxin reductase 1, cytoplasmic (Rattus norvegicus) (UniProt O89049); experiment: qHTS Assay for Inhibitors of Mammalian Selenoprotein Thioredoxin Reductase 1 (TrxR1) (AID 488773); details: Potency: inhibition; also: nearly all actives have a fitted effect of over 40% in size; also: potency is read from the fitted curve at half-maximal effect
Procedure, shortened: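 Inhibition is scored from the loss of NADPH fluorescence between first and last reads of an 8-min kinetic run. Selenite (400 uM) was the substrate, added after 15 min compound preincubation at room temperature.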

[3] = target: M-phase phosphoprotein 8 (Homo sapiens) (UniProt Q99549); experiment: qHTS Validation Assay for Inhibitors for MPP8 Chromodomain Interactions with Methylated Histone Tails (AID 488949); also: nearly all actives have a fitted effect of over 55% in size; also: potency is read from the fitted curve at half-maximal effect
Chain of M-phase phosphoprotein 8 (Homo sapiens) (Q99549 whole entry, looked up): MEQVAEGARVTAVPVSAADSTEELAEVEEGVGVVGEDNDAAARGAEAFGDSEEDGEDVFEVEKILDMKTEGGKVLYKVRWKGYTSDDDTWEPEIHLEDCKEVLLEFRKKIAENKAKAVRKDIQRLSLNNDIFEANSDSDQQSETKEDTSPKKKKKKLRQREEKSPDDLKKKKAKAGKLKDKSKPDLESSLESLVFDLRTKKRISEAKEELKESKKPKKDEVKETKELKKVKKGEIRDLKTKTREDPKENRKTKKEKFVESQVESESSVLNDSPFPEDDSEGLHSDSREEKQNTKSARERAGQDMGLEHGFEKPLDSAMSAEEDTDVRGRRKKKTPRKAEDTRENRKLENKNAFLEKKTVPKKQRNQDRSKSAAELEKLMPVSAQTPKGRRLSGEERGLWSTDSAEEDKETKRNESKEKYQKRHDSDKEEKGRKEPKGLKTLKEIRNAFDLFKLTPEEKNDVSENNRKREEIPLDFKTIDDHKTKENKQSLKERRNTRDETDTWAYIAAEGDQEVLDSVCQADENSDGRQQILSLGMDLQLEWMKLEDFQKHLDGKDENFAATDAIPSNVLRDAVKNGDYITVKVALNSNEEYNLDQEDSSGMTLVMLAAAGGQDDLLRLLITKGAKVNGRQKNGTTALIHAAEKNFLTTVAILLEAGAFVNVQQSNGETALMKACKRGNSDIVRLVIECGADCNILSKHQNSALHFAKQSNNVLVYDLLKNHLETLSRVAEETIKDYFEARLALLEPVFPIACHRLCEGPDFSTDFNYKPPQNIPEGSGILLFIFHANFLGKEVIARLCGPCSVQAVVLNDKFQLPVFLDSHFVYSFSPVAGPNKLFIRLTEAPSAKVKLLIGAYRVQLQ
Procedure, shortened: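 50 nM MPP8 + 50 nM b-H3K9me3 peptide, PBS pH 7.4/0.01% Tween-20, 30 min RT; + cpd 30 min RT; + AlphaScreen donor/Ni-chelate acceptor beads 10 ug/mL final, 30 min dark; luminescence read.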

[4] = target: Chromobox protein homolog 1 (Homo sapiens) (UniProt P83916); experiment: qHTS Validation Assay for Inhibitors of HP1-beta Chromodomain Interactions with Methylated Histone Tails (AID 488953); also: nearly all actives have a fitted effect of over 50% in size; also: potency is read from the fitted curve at half-maximal effect
Chain of Chromobox protein homolog 1 (Homo sapiens) (P83916 whole entry, looked up): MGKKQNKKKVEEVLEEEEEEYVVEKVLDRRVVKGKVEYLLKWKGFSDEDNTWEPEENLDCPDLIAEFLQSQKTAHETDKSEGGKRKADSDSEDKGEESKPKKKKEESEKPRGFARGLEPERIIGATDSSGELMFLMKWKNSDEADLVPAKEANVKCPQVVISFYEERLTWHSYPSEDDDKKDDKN
Procedure, shortened: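 AlphaScreen proximity signal from streptavidin donor and nickel chelate acceptor beads (final 10 ug/mL) after 30 min dark incubation. Compounds had 30 min at room temperature with preformed complex of 50 nM HP1-beta and 50 nM b-H3(1-18)K9me3 in PBS pH 7.4 with 0.01% Tween-20.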

[5] = target: Methanococcus maripaludis chaperonin (MmCpn) (UniProt Q6LX38); experiment: High-Throughput Screening for Modulators of Cytosolic Chaperonin Activity: MmCpn Primary Screen (AID 488978);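 also: 50 nM MmCpn enzyme hydrolysing 30 µM ATP at 37 °C; 0% is about no effect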
Chain of Methanococcus maripaludis chaperonin (MmCpn) (Q6LX38 1-543): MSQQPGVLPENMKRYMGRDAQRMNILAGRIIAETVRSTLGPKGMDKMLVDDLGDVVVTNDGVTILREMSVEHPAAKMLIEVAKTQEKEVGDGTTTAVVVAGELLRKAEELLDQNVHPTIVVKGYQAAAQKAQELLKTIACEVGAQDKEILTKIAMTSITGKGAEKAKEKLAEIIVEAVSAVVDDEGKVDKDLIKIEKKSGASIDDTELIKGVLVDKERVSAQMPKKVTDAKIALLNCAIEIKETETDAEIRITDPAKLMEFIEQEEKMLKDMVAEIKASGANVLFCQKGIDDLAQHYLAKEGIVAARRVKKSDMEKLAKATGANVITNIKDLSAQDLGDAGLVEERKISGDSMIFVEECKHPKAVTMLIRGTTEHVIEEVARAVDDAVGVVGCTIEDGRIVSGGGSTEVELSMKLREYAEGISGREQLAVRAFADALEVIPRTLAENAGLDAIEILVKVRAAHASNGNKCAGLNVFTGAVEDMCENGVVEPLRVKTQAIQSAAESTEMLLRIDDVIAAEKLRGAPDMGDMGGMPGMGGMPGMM
Procedure, shortened: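 Steps: chaperonin 50 nM final; add compound, 5 min RT; start with ATP, 30 uM final; hold 10 min at 37C; add ADP Transcreener HTRF reagent, 5 min; read ex 320, em 590 and 665 nm.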

[6] = target: Transient receptor potential cation channel subfamily V member 1 (Homo sapiens) (UniProt Q8NER1); experiment: HTS Assay for Compounds that Act as Enhancers of the Vanilloid Receptor 1 (AID 488979); also: 0% is about no effect
Chain of Transient receptor potential cation channel subfamily V member 1 (Homo sapiens) (Q8NER1 whole entry, looked up): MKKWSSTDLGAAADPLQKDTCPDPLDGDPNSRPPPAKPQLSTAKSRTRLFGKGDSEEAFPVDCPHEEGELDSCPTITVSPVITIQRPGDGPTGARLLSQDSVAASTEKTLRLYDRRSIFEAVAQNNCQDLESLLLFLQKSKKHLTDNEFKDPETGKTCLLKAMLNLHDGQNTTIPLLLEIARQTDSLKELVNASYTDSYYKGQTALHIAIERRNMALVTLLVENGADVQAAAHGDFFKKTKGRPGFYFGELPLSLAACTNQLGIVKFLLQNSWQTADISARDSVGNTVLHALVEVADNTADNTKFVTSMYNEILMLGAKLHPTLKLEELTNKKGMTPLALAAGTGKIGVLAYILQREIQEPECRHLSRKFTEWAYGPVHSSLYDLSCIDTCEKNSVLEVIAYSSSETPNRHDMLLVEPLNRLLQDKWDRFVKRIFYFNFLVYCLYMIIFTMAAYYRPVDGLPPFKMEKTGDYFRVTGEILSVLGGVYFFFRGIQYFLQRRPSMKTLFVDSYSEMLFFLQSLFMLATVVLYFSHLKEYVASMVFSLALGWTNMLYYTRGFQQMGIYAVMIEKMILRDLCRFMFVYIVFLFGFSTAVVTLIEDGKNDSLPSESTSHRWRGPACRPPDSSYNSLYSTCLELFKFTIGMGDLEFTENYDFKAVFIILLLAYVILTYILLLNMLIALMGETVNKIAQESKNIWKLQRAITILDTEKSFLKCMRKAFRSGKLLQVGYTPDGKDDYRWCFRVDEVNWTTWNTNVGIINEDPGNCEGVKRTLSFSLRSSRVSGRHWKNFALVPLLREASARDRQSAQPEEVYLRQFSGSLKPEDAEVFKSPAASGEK
Procedure, shortened: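 TRPV1-expressing cells loaded with Fluo-8 calcium dye; compounds added and calcium influx read kinetically for 3 min (agonist phase), then capsaicin at EC20 added and read 2 min more for enhancement. Fluorescence ex 480/em 520 nm.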

[7] = target: Thyrotropin receptor (Homo sapiens) (UniProt P16473); experiment: qHTS Assay for Antagonists of the Thyroid Stimulating Hormone Receptor (AID 488980); also: series mostly up to about 58 µM; 0% is about no effect
Chain of Thyrotropin receptor (Homo sapiens) (P16473 whole entry, looked up): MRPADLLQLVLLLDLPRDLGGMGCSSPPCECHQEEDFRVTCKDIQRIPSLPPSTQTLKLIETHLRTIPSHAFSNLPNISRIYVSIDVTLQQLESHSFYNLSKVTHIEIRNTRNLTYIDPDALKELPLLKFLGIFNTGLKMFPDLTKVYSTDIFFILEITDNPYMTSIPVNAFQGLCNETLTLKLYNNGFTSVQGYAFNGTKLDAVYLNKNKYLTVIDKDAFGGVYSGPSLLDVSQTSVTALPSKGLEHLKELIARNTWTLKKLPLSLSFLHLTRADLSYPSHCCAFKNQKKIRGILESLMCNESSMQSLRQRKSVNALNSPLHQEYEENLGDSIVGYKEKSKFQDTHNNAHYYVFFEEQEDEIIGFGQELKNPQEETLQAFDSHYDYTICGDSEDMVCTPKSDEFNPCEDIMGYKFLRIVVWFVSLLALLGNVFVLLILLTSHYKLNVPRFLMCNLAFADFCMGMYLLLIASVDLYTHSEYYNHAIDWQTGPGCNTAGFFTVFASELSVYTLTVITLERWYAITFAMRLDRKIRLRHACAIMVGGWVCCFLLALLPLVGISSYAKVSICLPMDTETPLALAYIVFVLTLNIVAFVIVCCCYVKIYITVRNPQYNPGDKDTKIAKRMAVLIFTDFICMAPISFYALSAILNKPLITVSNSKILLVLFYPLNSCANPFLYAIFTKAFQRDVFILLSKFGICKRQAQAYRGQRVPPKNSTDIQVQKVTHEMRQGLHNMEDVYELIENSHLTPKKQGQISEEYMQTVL
Procedure, shortened: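 Readout is cAMP by HTRF competition between cellular cAMP and cAMP-d2 for a cryptate-labelled antibody. Antagonism was assessed in TSHR-transfected HEK293 cells stimulated with 4 nM TSH (EC80, final) in the presence of RO 20-1724.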

[8] = target: D(1A) dopamine receptor (Homo sapiens) (UniProt P21728); experiment: HTS Assay for Allosteric Agonists of the Human D1 Dopamine Receptor: Primary Screen for Agonists (AID 488981); also: 0% is about no effect
Chain of D(1A) dopamine receptor (Homo sapiens) (P21728 whole entry, looked up): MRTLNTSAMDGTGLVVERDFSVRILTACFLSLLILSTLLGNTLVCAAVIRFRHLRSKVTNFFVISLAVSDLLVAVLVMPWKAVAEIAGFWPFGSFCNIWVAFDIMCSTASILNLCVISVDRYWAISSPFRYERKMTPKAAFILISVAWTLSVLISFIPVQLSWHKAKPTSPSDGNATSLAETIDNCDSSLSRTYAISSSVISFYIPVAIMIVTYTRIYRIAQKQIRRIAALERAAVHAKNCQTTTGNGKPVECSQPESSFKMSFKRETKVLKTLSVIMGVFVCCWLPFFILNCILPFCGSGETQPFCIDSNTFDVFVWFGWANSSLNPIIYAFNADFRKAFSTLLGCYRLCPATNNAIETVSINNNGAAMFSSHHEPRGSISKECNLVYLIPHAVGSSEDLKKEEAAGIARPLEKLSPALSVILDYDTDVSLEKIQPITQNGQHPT
Procedure, shortened: (§1)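 Tetracycline-induced HEK293 T-REx cells force-coupled to calcium signalling were incubated overnight at 30 C and dye-loaded at room temperature. Calcium flux over 180 s after compound addition flagged agonists; a further 180 s read after EC20 dopamine flagged potentiators.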

[9] = target: D(1A) dopamine receptor (Homo sapiens) (UniProt P21728); experiment: HTS Assay for Allosteric Agonists of the Human D1 Dopamine Receptor: Primary Screen for Potentiators (AID 488982); also: 0% is about no effect
Procedure, shortened: as §1

[10] = target: D(1A) dopamine receptor (Homo sapiens) (UniProt P21728); experiment: HTS Assay for Allosteric Agonists of the Human D1 Dopamine Receptor: Primary Screen for Antagonists (AID 488983);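 also: calcium flux response to an EC80 dopamine challenge measured with no-wash dye; nearly all actives have a fitted effect of over 65% in size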; also: potency is read from the fitted curve at half-maximal effect
Procedure, shortened: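 Calcium-flux read-out in inducible HEK293 T-REx cells expressing D1, dye-loaded 30–90 min at room temperature. Kinetic reads: 180 s after compound (agonist phase), then 180 s after an EC80 dopamine challenge.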

[11] = Validation screen for small molecules that induce genotoxicity in human embryonic kidney (HEK293T) cells expressing luciferase-tagged ELG1 (AID 493106); also: 0% is about no effect
Procedure, shortened: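 ELG1-luciferase reporter readout (ONE-Glo, 30 min, room temperature) after 16 hr compound treatment at 37 °C of HEK293T cells at 2,000 per well. Rising luminescence flags genotoxic stress.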

[12] = Nrf2 qHTS screen for inhibitors: Validation (AID 493153; active = well fitted inhibition curve with a large enough effect in the main read-out, with a control signal flat, not every such curve was filed as active); details: Potency: luciferase luminescence; viability change: measured here: cytotoxicity max response
Procedure, shortened: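 Concentration-response on A549 ARE_Fluc reporter cells exposed 18-24 h at 37 C, 5% CO2. Cytotoxicity read first by CellTiter-Fluor fluorescence (Ex 405/Em 525), then Nrf2 inhibition by BugLite luminescence after 15 min.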

[13] = qHTS for Inhibitors of Cell Surface uPA Generation: Validation Assay (AID 493164);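 also: RAW 264.7 macrophage cells exposed to compound for 18 h; 0% is about no effect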
Procedure, shortened: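 ATP-Lite luminescence read-out: ATP remains high when uPA activity-dependent LF translocation into the cytoplasm is blocked. RAW 264.7 cells, 18 h compound exposure at 37 C; 7-point titration, 2.45 nM to 38.3 uM final.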

[14] = target: Galactokinase (Homo sapiens) (UniProt P51570); experiment: qHTS Validation Assay for Inhibitors of Human Galactokinase (GALK) (AID 493189); also: 0% is about no effect
Chain of Galactokinase (Homo sapiens) (P51570 whole entry, looked up): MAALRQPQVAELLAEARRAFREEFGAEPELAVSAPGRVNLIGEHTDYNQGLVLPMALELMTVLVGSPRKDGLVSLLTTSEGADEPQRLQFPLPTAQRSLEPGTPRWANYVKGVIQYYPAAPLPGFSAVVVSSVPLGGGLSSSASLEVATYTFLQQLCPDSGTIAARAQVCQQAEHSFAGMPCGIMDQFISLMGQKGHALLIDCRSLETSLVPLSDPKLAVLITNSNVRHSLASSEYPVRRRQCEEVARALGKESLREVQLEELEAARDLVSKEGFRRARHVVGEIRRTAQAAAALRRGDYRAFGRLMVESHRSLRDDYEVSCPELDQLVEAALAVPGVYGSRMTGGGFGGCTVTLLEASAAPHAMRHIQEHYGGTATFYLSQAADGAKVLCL
Procedure, shortened: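 5 nM GALK / 100 uM galactose / 35 uM ATP, 20 mM HEPES pH8.0, 5 mM MgCl2, 60 mM NaCl, 1 mM DTT, 0.01% BSA (final). RT 1 h; Kinase-Glo Plus luminescence.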

[15] = Validation screen for small molecules that induce DNA re-replication in SW480 colon adenocarcinoma cells (AID 504364); also: 0% is about no effect
Procedure, shortened: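 Image-based DNA content read-out: Hoechst stain 40 min, total nuclear fluorescence intensity (ex 405 nm, em 500-530 nm) after 48 h compound exposure of 250 SW480 cells/well at 37 C, 5% CO2, versus DMSO vehicle.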

[16] = target: Thyrotropin-releasing hormone receptor (Homo sapiens) (UniProt P34981); experiment: qHTS for Small Molecule Agonists and Allosteric Enhancers of Human TRH Receptor: Validation Screen for Agonists (AID 493127;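 active = calcium activation more than 3 SD above the typical response in the agonist read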;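 also: intracellular calcium rise by fluo-8 fluorescence before TRH EC20 addition; 0% is about no effect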); details: TRH receptor agonist cell assay; at 2 µM; stronger effect = higher value
Chain of Thyrotropin-releasing hormone receptor (Homo sapiens) (P34981 whole entry, looked up): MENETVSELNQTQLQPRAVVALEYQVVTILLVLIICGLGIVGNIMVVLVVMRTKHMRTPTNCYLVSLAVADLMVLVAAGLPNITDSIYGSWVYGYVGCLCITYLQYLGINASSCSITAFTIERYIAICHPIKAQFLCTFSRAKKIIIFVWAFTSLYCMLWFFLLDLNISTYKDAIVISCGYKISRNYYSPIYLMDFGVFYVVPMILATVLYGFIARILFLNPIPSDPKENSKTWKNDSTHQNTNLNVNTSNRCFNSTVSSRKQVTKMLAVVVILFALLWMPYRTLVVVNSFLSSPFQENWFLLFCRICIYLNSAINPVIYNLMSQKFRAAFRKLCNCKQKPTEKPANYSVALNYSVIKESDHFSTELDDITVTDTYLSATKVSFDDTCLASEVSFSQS
Procedure, shortened: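 Compound-evoked intracellular calcium release in fluo-8-loaded TRHR cells, read kinetically on FDSS (Ex 480/Em 530, 1 s/cycle) after 23 nL pintool transfer. Agonist phase preceded 10 nM TRH EC20 addition.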

[17] = target: Flap endonuclease 1 (Homo sapiens) (UniProt P39748); experiment: qHTS Validation Assay for the Inhibitors of Human Flap endonuclease 1 (FEN1) (AID 488816); also: % is scaled to controls: 0 for no effect and ±100 for the full control effect
Procedure, shortened: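 Steps: add FEN1 (10 nM reagent) or buffer only; pin compounds; hold 15 min at room temperature; start with substrate, 50 nM final; read at 0 and 15 min; correct, normalize and fit a four-parameter Hill curve.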

[18] = target: ATP-dependent 6-phosphofructokinase (Trypanosoma brucei brucei) (UniProt O15648); experiment: qHTS Assay to Find Inhibitors of T. brucei phosphofructokinase: hit validation (AID 492961);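 also: luminescence reports ADP formed as PFK phosphorylates fructose-6-phosphate with ATP; series mostly up to about 51 µM; % is scaled to controls: 0 for no effect and ±100 for the full control effect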
Procedure, shortened: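 Percent activity derived from corrected luminescence, normalized between 0x and 1x enzyme controls, then fitted to concentration-response curves. Conditions: 1.25 nM PFK, 0.1 mM ATP, 0.5 mM F6P, 45 min RT.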

[19] = target: ATPase family AAA domain-containing protein 5 (Homo sapiens) (UniProt Q96QE3); experiment: Validation screen for small molecules that inhibit ELG1-dependent DNA repair in human embryonic kidney (HEK293T) cells expressing luciferase-tagged ELG1 (AID 493107);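 also: series mostly up to about 46 µM; % is scaled to controls: 0 for no effect and ±100 for the full control effect; inhibitors lower the ELG1-luciferase luminescence signal; nearly all actives have a fitted effect of over 70% in size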
Procedure, shortened: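 Luciferase read-out, ONE-Glo, 30 min at room temperature, follows 16 h co-exposure at 37 C of compound and the DNA-damaging agent 5-fluorouridine. Cells: HEK293T with ELG1-luciferase fusion, 2,000 per well, DMSO as vehicle.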

[20] = target: Tyrosyl-DNA phosphodiesterase 1 (Homo sapiens) (UniProt Q9NUW8); experiment: Confirmation Assay for Inhibitors of Tyrosyl-DNA Phosphodiesterase (TDP1) (AID 489007); details: recombinant human TDP1 enzymatic activity, dose-response; also: potency is read from the fitted curve at half-maximal effect; nearly all actives have a fitted effect of over 40% in size
Procedure, shortened: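 AlphaScreen assay of tyrosine-FITC cleavage from a biotinylated DNA substrate (15 nM) by E. coli-expressed human Tdp1 (1 nM). Sequence: compound preincubation 15 min, reaction 5 min, bead detection 10 min, all at room temperature. No-enzyme wells give maximum signal.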

C#CCN[C@H](C)Cc1ccccc1
0.263%: viability change [12]
inactive: outcome [1] | Potency [2] | Potency [3] | Potency [4] | outcome [5] | outcome [6] | outcome [7] | Potency [8] | Potency [9] | Potency [10] | Potency [11] | Potency [12] | outcome [13] | outcome [14] | Potency [15]

Nc1ccc(CCN2CCN(c3cccc(C(F)(F)F)c3)CC2)cc1
inactive: outcome [1] | Potency [2] | outcome [5] | outcome [6] | outcome [7] | Potency [8] | Potency [11] | activation [16] 2.19% | outcome [13] | Potency [15]

NC(N)=NOCC[C@H](N)C(=O)O
10.2%: viability change [12]
inactive: outcome [1] | Potency [2] | Potency [17] | outcome [5] | outcome [6] | outcome [7] | Potency [8] | Potency [9] | Potency [10] | Potency [11] | activation [16] -0.375% | Potency [12] | outcome [13] | outcome [14] | Potency [15]

c1ccc2cc(CC3=NCCN3)ccc2c1
-5.88%: viability change [12]
inactive: outcome [1] | Potency [2] | Potency [3] | Potency [4] | outcome [5] | outcome [6] | Potency [8] | Potency [9] | Potency [10] | Potency [18] | Potency [11] | Potency [19] | Potency [12] | outcome [13] | outcome [14] | Potency [15]

O=C(O)c1cc[c]([Hg][Cl])cc1
inactive: outcome [1] | outcome [5] | outcome [6] | outcome [7] | Potency [8] | Potency [10] | Potency [11] | Potency [12] | outcome [13] | outcome [14] | Potency [15]
active: Potency [2] 0.299 µM | Potency [3] 5.32 µM | Potency [4] 39.8 µM | Potency [20] 56.2 µM
-2.02%: viability change [12]

Cc1sc2ccccc2c1CC1=NCCN1
inactive: outcome [1] | Potency [2] | Potency [3] | outcome [5] | outcome [6] | outcome [7] | Potency [8] | Potency [18] | Potency [11] | Potency [19] | activation [16] 1.12% | Potency [12] | outcome [13] | outcome [14] | Potency [15]
active: Potency [10] 10 µM
-0.892%: viability change [12]

O=C1C=CC(=O)C=C1
-5.52%: viability change [12]
inactive: outcome [1] | Potency [2] | Potency [3] | Potency [4] | outcome [5] | outcome [6] | outcome [7] | Potency [8] | Potency [9] | Potency [10] | Potency [11] | activation [16] 0.5% | Potency [12] | Potency [15]

Oc1ccc2c3c1O[C@H]1c4oc5ccccc5c4C[C@@]4(O)C(C2)N(CC2CC2)CCC314 (some centres undefined)
-2.78%: viability change [12]
inactive: outcome [1] | Potency [2] | Potency [4] | outcome [5] | outcome [6] | outcome [7] | Potency [8] | Potency [10] | Potency [11] | Potency [12] | outcome [13] | Potency [15]

CN1C2CCC1CC(OC(c1ccccc1)c1ccccc1N)C2 (centres undefined)
inactive: outcome [1] | Potency [2] | Potency [17] | outcome [5] | outcome [7] | Potency [8] | Potency [9] | Potency [10] | Potency [11] | Potency [19] | activation [16] 1.44% | Potency [12] | outcome [13] | outcome [14] | Potency [15]
-4.19%: viability change [12]

CC(C)(C)c1o[nH]c(=O)c1CC(N)C(=O)O (centres undefined)
inactive: outcome [1] | Potency [2] | Potency [3] | Potency [4] | outcome [5] | outcome [6] | outcome [7] | Potency [8] | Potency [9] | Potency [10] | Potency [11] | Potency [19] | outcome [13] | Potency [15]

CCCN1CCc2cc(O)cc3c2[C@H]1Cc1ccc(O)c(O)c1-3
inactive: outcome [1] | outcome [5] | Potency [8] | Potency [11] | Potency [19] | outcome [13]
active: Potency [3] 11.9 µM | Potency [4] 1.34 µM | Potency [10] 0.631 µM

O=[N+]([O-])c1cc(O)c(O)c([N+](=O)[O-])c1
inactive: outcome [1] | Potency [2] | Potency [3] | Potency [4] | outcome [5] | outcome [6] | outcome [7] | Potency [8] | Potency [9] | Potency [10] | Potency [11] | Potency [19] | outcome [13] | outcome [14] | Potency [15]
